Results filed as inconclusive are left out. A call without a number means that no potency is given here. Activity calls are given as the source filed them. Calls come from the whole dose curve; as a rule, active = well fitted inhibition curve with a large enough effect in the repeat runs; inconclusive = weak or mixed curves; inactive = flat fitted curve, though single readings scatter.
Each molecule was assayed against Luciferin 4-monooxygenase (Photinus pyralis) (UniProt P08659) (assay: qHTS assay to identify small molecule inhibitors of firefly luciferase (AID 1224835; note: nearly all actives have a fitted effect of over 25% in size)). Details: purified P. pyralis luciferase, luminescence inhibition; series mostly up to 115 µM.
Text: U.S. Tox21 Program National Center for Advancing Translational Sciences [NCATS] NIH Chemical Genomics Center [NCGC] U.S. Environmental Protection Agency [EPA] National Institutes of Environmental Health Sciences [NIEHS] National Toxicology Program [NTP] U.S. Food and Drug Administration [FDA] Tox21 Assay Overview: Firefly (Photinus pyralis) luciferase is one of the most commonly used transcriptional reporters. Firefly luciferase reporter-gene assays are generally considered one of the most sensitive assay types (Wood, 1995; Wood, 1998). However, it was initially observed, in 1991, by Thompson et al., that compounds that resemble the substrates of firefly luciferase (FLuc) can act as competitive inhibitors of the enzyme, and that these compounds, upon interaction with luciferase in the cell, can actually stabilize the protein and increase its half-life. Previous profiling work by other groups to determine the prevalence of compounds that affect FLuc enzymatic activity (PubChem AID 411) identified that ~3% of the MLSMR library (then at ~72K) inhibited FLuc. […] Thus the Tox21 10K library is profiled for activity against FLuc using a biochemical assay of purified FLuc and KM concentrations of FLuc substrates (D-luciferin and ATP).
These assay plates were then treated with 23nL of compound or DMSO using a Kalypsys pin tool, which allows for delivery of a 6-point interplate titration of each compound to the assay plate (quantitative HTS.) 1 uL of firefly luciferase mix (containing 50 mM Tris acetate, pH 7.6, 0.04 uM P. pyralis luciferase, 0.01% Tween, 0.05% BSA and dH2O) was then delivered by FRD to each well. Luciferase activity was then measured using a ViewLux CCD imager.

Luciferin 4-monooxygenase (Photinus pyralis), sequence (P08659 whole entry, looked up): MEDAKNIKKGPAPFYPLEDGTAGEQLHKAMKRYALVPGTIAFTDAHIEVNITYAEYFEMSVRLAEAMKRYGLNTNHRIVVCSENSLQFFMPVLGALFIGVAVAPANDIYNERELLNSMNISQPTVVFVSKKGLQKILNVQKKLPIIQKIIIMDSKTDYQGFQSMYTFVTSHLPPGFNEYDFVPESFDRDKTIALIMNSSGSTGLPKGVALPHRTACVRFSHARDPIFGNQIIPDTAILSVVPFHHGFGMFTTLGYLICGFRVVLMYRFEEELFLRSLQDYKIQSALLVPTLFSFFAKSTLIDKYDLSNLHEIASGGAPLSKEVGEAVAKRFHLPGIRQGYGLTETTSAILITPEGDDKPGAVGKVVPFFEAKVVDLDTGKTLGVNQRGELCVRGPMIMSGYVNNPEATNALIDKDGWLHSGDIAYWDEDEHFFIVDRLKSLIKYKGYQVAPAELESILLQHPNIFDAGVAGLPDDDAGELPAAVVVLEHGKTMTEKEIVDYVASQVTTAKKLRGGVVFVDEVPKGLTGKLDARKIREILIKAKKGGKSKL

Row | Compound | Potency
1 | CN1[C@@H]2CC[C@H]1CC(OC(=O)c1cc(Cl)cc(Cl)c1)C2 (stereo not given in full) | inactive
2 | CCCN(CC1CC1)c1c([N+](=O)[O-])cc(C(F)(F)F)cc1[N+](=O)[O-] | inactive
3 | COc1cc(Cl)c(OC)cc1Cl | inactive
4 | CC1CC(CC2CCC(N)C(C)C2)CCC1N (stereo not given) | inactive
5 | O=C(Nc1ccccc1)Nc1ccnc(Cl)c1 | 15.9 µM (active)
6 | [O-][Cl+]O | inactive
7 | COc1nn(C(=O)NS(=O)(=O)c2ccccc2OC(F)(F)F)c(=O)n1C | inactive
8 | Cc1c(F)c(F)c(COC(=O)C2C(/C=C(\Cl)C(F)(F)F)C2(C)C)c(F)c1F (stereo not given) | inactive
9 | CO/C=C(/C(=O)OC)c1ccccc1COc1cccc(C(F)(F)F)n1 | inactive
10 | COC1=CC(=O)O[C@@H](CCc2ccccc2)C1 | inactive
11 | C=CC(=O)OCC(C)O (stereo not given) | inactive
12 | Cl/C=C\Cl | inactive
13 | COC(=O)C(C)N(C(=O)Cc1ccccc1)c1c(C)cccc1C (stereo not given) | inactive
14 | CC(=O)[C@H]1CC[C@H]2[C@@H]3CC[C@H]4C[C@](C)(O)CC[C@]4(C)[C@H]3CC[C@]12C | inactive
15 | C=CC(C)=O | inactive
16 | Clc1cccc(SC2CCNCC2)n1 | inactive
17 | CCOP(O)OCC | inactive
18 | COC(C)(C)CCC[C@H](C)C/C=C/C(C)=C/C(=O)OC(C)C | inactive
19 | ClC=C(Cl)Cl | inactive
20 | Sc1ccccc1Cl | inactive

Row | Compound | Potency
21 | ClP(Cl)(Cl)(Cl)Cl | 31.9 µM (active)
22 | C[N+](C)(C)CCCl | inactive
23 | CCOP(=S)(OCC)SCSCC | inactive
24 | O=C(O)c1ccccc1C(=O)Nc1cccc2ccccc12 | inactive
25 | CCCCCCCCCC(=O)O[C@H]1CC[C@H]2[C@@H]3CCC4=CC(=O)CC[C@@H]4[C@H]3CC[C@]12C | inactive
26 | O=C(CBr)OCc1ccccc1 | inactive
27 | CC1(C)[C@H](C=C(Cl)Cl)[C@@H]1C(=O)O[C@@H](C#N)c1cccc(Oc2ccccc2)c1 | inactive
28 | CCOC(=O)C(Cl)C(C)=O (stereo not given) | inactive
29 | CC(=O)c1cc2c(cc1C)C(C)(C)C(C)CC2(C)C (stereo not given) | inactive
30 | c1cc2ccc3cccc4ccc(c1)c2c34 | inactive
31 | CCOP(=O)(OCC)SCCSCC | inactive
32 | ClCCCCBr | inactive
33 | C=CCOC(C)=O | inactive
34 | c1ccc(C2CC2)c(OCC2=NCCN2)c1 | inactive
35 | CCCCc1c(C)nc(NCC)nc1OS(=O)(=O)N(C)C | inactive
36 | C(=NC1CCCCC1)=NC1CCCCC1 | inactive
37 | O=S(=O)(Cl)c1ccccc1 | inactive
38 | CC1Sc2c(C(=O)O)c(=O)c3cc(F)c(N4CCNCC4)cc3n21 (stereo not given) | inactive
39 | O=C1C(Cl)C(CCl)CN1c1cccc(C(F)(F)F)c1 (stereo not given) | inactive
40 | CCOP(=S)(Oc1ccc([N+](=O)[O-])cc1)c1ccccc1 (stereo not given) | inactive
